Assay [1] is described as follows: ATG_E_Box_CIS: Attagene CIS-FACTORIAL HepG2 Assay for human Enhancer Box (E-box) (AID 2282936). As to conditions: HepG2 E-box cis-reporter transcription, actives raise or lower the signal. In short, it runs like this:
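E-box-driven reporter transcripts measured in transiently transfected HepG2 after 24 h exposure: RNA reverse-transcribed, PCR-amplified, fluorescently labelled, digested and resolved by capillary electrophoresis. Gain or loss relative to DMSO.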

The nature of assay [2]: ATG_EGR_CIS: Attagene CIS-FACTORIAL HepG2 Assay for human Early Growth Response 1 (EGR1) (AID 2282938). As to conditions: HepG2 Attagene CIS-FACTORIAL EGR reporter mRNA; actives raise or lower the signal. In short, it runs like this:
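HepG2 cells transiently transfected with cis-element-driven multiplexed reporter units, dosed for 24 h. EGR1-element reporter mRNA quantified by RT-PCR, 6-FAM labelling, HpaI digestion and capillary electrophoresis; bidirectional fit versus DMSO.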

Assay [3] in a line: ATG_Ets_CIS: Attagene CIS-FACTORIAL HepG2 Assay for human Erythroblast Transformation Specific (ETS) (AID 2282941). As to conditions: HepG2 ETS cis-reporter transcription, actives raise or lower the signal. The procedure, abridged:
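Endogenous transcription factor activity read as reporter mRNA via RT-PCR and capillary electrophoresis, with gain or loss fitted bidirectionally against DMSO. Human HepG2 liver cells, transiently transfected CIS reporter constructs, 24 h exposure.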

Assay [4] addresses Hepatocyte nuclear factor 3-beta (Homo sapiens) (UniProt Q9Y261). In words: ATG_FoxA2_CIS: Attagene CIS-FACTORIAL HepG2 Assay for human Forkhead box A2 (FOXA2) (AID 2282942). As to conditions: HepG2 cis-reporter transcription factor activity, 24 h; actives raise or lower the signal. The procedure, abridged:
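HepG2 transiently transfected with a multiplexed cis-promoter reporter library read endogenous FOXA2 activity. After 24 h compound exposure, reporter mRNA was quantified by RT-PCR, HpaI digestion and capillary electrophoresis. Bidirectional fit against DMSO.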

Assay [5] in a line: ATG_FoxO_CIS: Attagene CIS-FACTORIAL HepG2 Assay for human Forkhead box O (FoxO) (AID 2282943). As to conditions: HepG2 Attagene cis-reporter, FoxO element, mRNA; actives raise or lower the signal. In short, it runs like this: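 HepG2, transient MRTU transfection (cis element, endogenous TFs). Dose 24 h. TriZol RNA → oligo(dT) RT → PCR → 6-FAM primer extension → HpaI cut → CE. Gain/loss vs DMSO.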

A short description of assay [6]: ATG_GATA_CIS: Attagene CIS-FACTORIAL HepG2 Assay for human GATA Binding Protein (AID 2282944). The following applies: HepG2 GATA cis-element reporter, Attagene multiplex mRNA; actives raise or lower the signal. The procedure, abridged: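 Transfected cis-reporter HepG2 cells were treated with chemicals for 24 hours. Total RNA was then converted to cDNA, amplified with reporter-specific primers and analysed by fluorescent capillary electrophoresis, using DMSO-treated wells as baseline.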

Assay [7] can be described thus: ATG_GRE_CIS: Attagene CIS-FACTORIAL HepG2 Assay for human Glucocorticoid Response Elements (GRE) (AID 2282947). The following applies: HepG2 GRE cis-reporter, Attagene multiplex mRNA; actives raise or lower the signal. The procedure, abridged: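 Reporter transcripts read by RT-PCR with capillary electrophoresis fluorescence after a 24 h chemical exposure of HepG2 cells transiently transfected with multiple cis-element reporter units. Gain or loss fitted against DMSO.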

A short description of assay [8]: ATG_ISRE_CIS: Attagene CIS-FACTORIAL HepG2 Assay for human Interferon Regulatory Factor 1 (IRF1) binding to an Interferon-Stimulated Response Element (ISRE) (AID 2282948). The following applies: HepG2 ISRE cis-reporter (Attagene), mRNA transcription readout; actives raise or lower the signal. In short, it runs like this:
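Endogenous transcription factor activity read as reporter transcript abundance via RT-PCR and capillary electrophoresis. HepG2 cells transiently transfected, 24 h chemical exposure. Gain or loss fitted against DMSO baseline.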

A short description of assay [9]: ATG_M_32_CIS: Attagene CIS-FACTORIAL HepG2 Assay for M32 Transcription Factor (Internal Marker) (AID 2282949).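 Note: background control marker of the multiplexed CIS panel rather than a real target.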 The following applies: HepG2 Attagene cis-factorial M32 reporter, mRNA; actives raise or lower the signal. The procedure, abridged: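 HepG2 transfectants (cis-regulated reporter transcription units) dosed 24 h. Reporter mRNA by RT-PCR plus CE, analysed as gain or loss relative to DMSO.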

Assay [10] is described as follows: ATG_M_06_CIS: Attagene CIS-FACTORIAL HepG2 Assay for M06 Transcription Factor (Internal Marker) (AID 2282950). The following applies: HepG2 Attagene CIS-FACTORIAL M06 internal marker reporter; actives raise or lower the signal. The procedure, abridged: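 Cells (HepG2, transiently carrying cis-driven reporter units) receive chemical for 24 h before RNA isolation. Reporter cDNA is PCR-amplified, FAM-labelled by primer extension, HpaI-digested and sized on a capillary analyser.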

Assay [11] has as its target Hypoxia-inducible factor 1-alpha (Homo sapiens) (UniProt Q16665). In words: ATG_HIF1a_CIS: Attagene CIS-FACTORIAL HepG2 Assay for human Hypoxia Inducible Factor 1 (HIF1A) (AID 2282951). The following applies: HepG2 Attagene cis-factorial HIF1a reporter transcription; actives raise or lower the signal. In short, it runs like this: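 HepG2 cells transiently transfected with multiple cis-regulated reporter transcription units measure endogenous transcription factor activity. After 24 h exposure, reporter mRNA is quantified by RT-PCR with 6-FAM labelling, HpaI digestion and capillary electrophoresis. Bidirectional fitting against DMSO.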

Assay [12] addresses Hepatocyte nuclear factor 6 (Homo sapiens) (UniProt Q9UBC0). Nature of the assay: ATG_HNF6_CIS: Attagene CIS-FACTORIAL HepG2 Assay for human Hepatocyte Nuclear Factor 6 (HNF6) (AID 2282952). The following applies: HepG2 Attagene cis-factorial HNF6 reporter transcription; actives raise or lower the signal. The procedure, abridged: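 Endogenous transcription factor activity in human HepG2 liver cells was captured through cis-regulated reporter constructs. After 24 h treatment, reporter mRNA was measured by RT-PCR with capillary electrophoresis, and activity was fitted in both directions relative to DMSO.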

Assay [13] can be described thus: ATG_MRE_CIS: Attagene CIS-FACTORIAL HepG2 Assay for human Metal Responsive Element (MRE) (AID 2282954). The following applies: HepG2 MRE cis-reporter transcription, Attagene multiplex; actives raise or lower the signal. The procedure, abridged: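 Endogenous MRE-dependent transcription read as reporter mRNA in transiently transfected human HepG2 cells at 24 h. RNA reverse-transcribed, PCR-amplified, labelled and resolved by capillary electrophoresis; gain or loss relative to DMSO.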

Assay [14] can be described thus: ATG_M_19_CIS: Attagene CIS-FACTORIAL HepG2 Assay for M19 Transcription Factor (Internal Marker) (AID 2282939). The following applies: HepG2 Attagene CIS-FACTORIAL M19 internal marker reporter; actives raise or lower the signal. In short, it runs like this:
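Chemical-treated HepG2 (24 h) with MRTU constructs; reporter transcripts detected by fluorescent RT-PCR fragment analysis on capillary electrophoresis. Internal background marker, DMSO as baseline.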

Assay [15] is described as follows: ATG_ERE_CIS: Attagene CIS-FACTORIAL HepG2 Assay for Estrogen Response Element (ERE) (AID 2282940). As to conditions: HepG2 ERE cis-reporter, Attagene RNA transcript; actives raise or lower the signal. The procedure, abridged: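 Human liver cells (HepG2) bearing transiently transfected, promoter-regulated reporter units were exposed 24 h. Reporter mRNA induction was detected by capillary electrophoresis of labelled RT-PCR products and fitted bidirectionally to DMSO.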

Assay [16] is described as follows: ATG_GLI_CIS: Attagene CIS-FACTORIAL HepG2 Assay for human Zinc Finger Protein GLI1 (AID 2282945). The following applies: HepG2, Attagene cis-factorial reporter mRNA, GLI element; actives raise or lower the signal. In short, it runs like this: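 Bidirectional curve fits relative to DMSO, using reporter mRNA levels from RT-PCR plus capillary electrophoresis. Cells were HepG2 transiently carrying cis-regulated reporter constructs, harvested 24 h after dosing.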

Assay [17] concerns the target Bile acid receptor (Homo sapiens) (UniProt Q96RI1). Nature of the assay: ATG_IR1_CIS: Attagene CIS-FACTORIAL HepG2 Assay for human Nuclear Receptor Subfamily 1 Group H Member 4 (NR1H4), IR1 submotif (AID 2282946). As to conditions: IR1 reporter transcription, actives raise or lower the signal. In short, it runs like this:
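HepG2 cells transiently transfected with multiplexed cis-element reporter units read endogenous transcription factor activity. After 24 h compound exposure, reporter mRNA was quantified by RT-PCR, fluorescent labelling, HpaI digestion and capillary electrophoresis; bidirectional fitting versus DMSO baseline.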

Assay [18] has as its target Heat shock factor protein 1 (Homo sapiens) (UniProt Q00613). Nature of the assay: ATG_HSE_CIS: Attagene CIS-FACTORIAL HepG2 Assay for human Heat Shock Transcription Factor 1 (HSE) (AID 2282953). The following applies: HepG2 HSE cis-reporter, Attagene RNA transcription; actives raise or lower the signal. The procedure, abridged: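 Liver-derived HepG2 cells carry transiently introduced multiple reporter units governed by cis promoters. Reporter RNA measured 24 h post-dose through reverse transcription, PCR amplification, fluorescent labelling and capillary electrophoresis, normalised to DMSO.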

Assay [19] in a line: ATG_PBREM_CIS: Attagene CIS-FACTORIAL HepG2 Assay for human Phenobarbital-responsive Enhancer Module (PBREM) (AID 2282955). As to conditions: HepG2 PBREM cis-reporter, Attagene multiplexed transcription; actives raise or lower the signal. In short, it runs like this: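 HepG2 cells transiently transfected with multiple cis-regulated reporter units measure endogenous transcription factor activity; 24 h compound exposure. Reporter mRNA quantified by RT-PCR, fluorescent labelling, HpaI digestion and capillary electrophoresis; bidirectional fit versus DMSO.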

A short description of assay [20]: ATG_M_61_CIS: Attagene CIS-FACTORIAL HepG2 Assay for M61 Transcription Factor (Internal Marker) (AID 2282937). As to conditions: HepG2 Attagene CIS-FACTORIAL M61 internal marker reporter; actives raise or lower the signal. The procedure, abridged: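 HepG2 cells transiently transfected with multiplexed cis-promoter reporter units reporting endogenous transcription factor activity, measured 24 h after dosing. Reporter mRNA quantified by RT-PCR and capillary electrophoresis; bidirectional fit against DMSO baseline.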

Activity calls are given as the source filed them. Rule for the calls: active = hit-call score of the fitted dose curve at least 0.9, where 1 is the maximum; inactive = score below 0.9.

Sequence of Hepatocyte nuclear factor 3-beta (Homo sapiens) (Q9Y261 whole entry, looked up): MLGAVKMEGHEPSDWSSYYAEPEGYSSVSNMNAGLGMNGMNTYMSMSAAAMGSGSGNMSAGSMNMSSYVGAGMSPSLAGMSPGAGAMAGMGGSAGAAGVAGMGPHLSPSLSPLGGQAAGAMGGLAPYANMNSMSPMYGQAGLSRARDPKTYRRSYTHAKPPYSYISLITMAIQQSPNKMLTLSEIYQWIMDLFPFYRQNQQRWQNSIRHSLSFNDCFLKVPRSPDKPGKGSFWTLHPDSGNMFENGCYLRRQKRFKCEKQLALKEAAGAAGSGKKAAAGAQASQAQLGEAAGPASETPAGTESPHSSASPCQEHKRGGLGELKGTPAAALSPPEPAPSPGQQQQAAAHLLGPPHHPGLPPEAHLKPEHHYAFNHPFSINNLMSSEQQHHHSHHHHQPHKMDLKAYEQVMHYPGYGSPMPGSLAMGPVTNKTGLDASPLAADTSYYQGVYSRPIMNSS
Sequence of Hypoxia-inducible factor 1-alpha (Homo sapiens) (Q16665 whole entry, looked up): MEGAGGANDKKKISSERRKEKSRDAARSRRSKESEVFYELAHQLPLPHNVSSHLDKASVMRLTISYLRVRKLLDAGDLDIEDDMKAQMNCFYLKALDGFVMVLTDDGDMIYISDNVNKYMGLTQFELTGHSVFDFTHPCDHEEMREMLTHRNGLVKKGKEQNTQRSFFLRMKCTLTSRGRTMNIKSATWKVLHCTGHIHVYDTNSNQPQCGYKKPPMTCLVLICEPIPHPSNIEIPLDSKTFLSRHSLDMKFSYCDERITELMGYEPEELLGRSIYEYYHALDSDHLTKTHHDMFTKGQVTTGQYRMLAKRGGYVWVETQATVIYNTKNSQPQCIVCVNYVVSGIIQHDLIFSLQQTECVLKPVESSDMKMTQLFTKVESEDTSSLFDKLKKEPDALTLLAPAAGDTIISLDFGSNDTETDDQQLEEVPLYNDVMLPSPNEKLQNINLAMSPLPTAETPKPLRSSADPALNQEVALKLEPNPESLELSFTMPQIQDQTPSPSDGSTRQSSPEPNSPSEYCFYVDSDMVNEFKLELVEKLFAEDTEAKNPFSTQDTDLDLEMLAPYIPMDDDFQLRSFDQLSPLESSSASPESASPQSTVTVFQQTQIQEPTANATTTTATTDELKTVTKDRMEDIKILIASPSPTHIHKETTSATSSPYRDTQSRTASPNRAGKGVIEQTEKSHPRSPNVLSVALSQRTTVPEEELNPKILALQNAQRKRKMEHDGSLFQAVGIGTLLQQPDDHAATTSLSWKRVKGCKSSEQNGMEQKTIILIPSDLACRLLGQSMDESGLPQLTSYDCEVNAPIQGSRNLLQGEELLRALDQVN
Sequence of Heat shock factor protein 1 (Homo sapiens) (Q00613 whole entry, looked up): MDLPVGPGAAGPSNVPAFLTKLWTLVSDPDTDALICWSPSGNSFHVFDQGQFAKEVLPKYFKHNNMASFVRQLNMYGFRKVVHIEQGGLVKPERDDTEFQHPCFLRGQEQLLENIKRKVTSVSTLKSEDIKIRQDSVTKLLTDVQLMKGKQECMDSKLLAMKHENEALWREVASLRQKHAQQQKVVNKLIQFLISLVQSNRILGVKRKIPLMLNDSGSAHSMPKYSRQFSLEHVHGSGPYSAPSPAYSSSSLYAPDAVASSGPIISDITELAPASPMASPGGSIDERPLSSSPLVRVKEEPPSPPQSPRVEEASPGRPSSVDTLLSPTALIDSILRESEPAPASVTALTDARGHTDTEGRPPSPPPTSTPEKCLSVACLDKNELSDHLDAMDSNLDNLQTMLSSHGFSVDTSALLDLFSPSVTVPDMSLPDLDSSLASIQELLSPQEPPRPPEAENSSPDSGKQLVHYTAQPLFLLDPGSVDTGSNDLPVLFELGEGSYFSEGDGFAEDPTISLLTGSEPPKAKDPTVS
Sequence of Bile acid receptor (Homo sapiens) (Q96RI1 whole entry, looked up): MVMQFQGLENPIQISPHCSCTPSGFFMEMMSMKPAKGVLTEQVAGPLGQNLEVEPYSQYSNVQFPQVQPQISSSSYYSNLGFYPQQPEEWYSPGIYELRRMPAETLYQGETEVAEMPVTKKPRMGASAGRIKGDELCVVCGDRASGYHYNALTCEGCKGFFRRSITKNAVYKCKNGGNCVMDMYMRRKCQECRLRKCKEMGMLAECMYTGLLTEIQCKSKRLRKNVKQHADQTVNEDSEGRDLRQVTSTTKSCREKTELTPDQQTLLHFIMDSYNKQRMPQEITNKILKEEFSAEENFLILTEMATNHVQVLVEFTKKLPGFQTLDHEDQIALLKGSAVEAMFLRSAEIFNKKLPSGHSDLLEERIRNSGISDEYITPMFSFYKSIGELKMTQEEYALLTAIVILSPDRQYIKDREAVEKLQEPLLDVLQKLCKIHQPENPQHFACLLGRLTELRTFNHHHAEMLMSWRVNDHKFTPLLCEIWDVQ
Sequence of Hepatocyte nuclear factor 6 (Homo sapiens) (Q9UBC0 whole entry, looked up): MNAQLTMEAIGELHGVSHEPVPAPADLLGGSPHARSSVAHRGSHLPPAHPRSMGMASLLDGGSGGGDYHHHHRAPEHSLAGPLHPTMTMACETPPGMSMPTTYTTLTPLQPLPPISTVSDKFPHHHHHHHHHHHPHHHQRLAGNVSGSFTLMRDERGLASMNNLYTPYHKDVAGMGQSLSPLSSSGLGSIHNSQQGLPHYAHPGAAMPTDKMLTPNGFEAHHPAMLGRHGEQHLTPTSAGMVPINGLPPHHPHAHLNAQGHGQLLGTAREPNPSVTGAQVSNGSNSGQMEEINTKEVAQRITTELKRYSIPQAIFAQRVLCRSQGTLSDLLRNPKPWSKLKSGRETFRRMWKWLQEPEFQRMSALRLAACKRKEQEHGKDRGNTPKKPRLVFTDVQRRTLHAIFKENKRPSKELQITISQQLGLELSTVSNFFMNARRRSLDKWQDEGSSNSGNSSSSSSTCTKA

With `CCCCC(CC)COC(=O)/C=C\C(=O)OCC(CC)CCCC` (stereo not drawn), the result in assay [1], in [2], in [3], in [4], in [5] and in assay [6] was inactive. In addition, the compound was classed as inactive in assay [7], in [8], in [9], in assay [10] and in assay [13]. Moreover, the values for the AC50 in assay [11] and in [12] were 21.2 µM (active) and 171 µM (active), respectively.

As for `CC(C)(Oc1ccc(CCNC(=O)c2ccc(Cl)cc2)cc1)C(=O)O`, the outcome in assay [1], in [2], in assay [14], in assay [15], in assay [3] and in assay [4] was inactive. For the same compound, the compound was called inactive in assay [5], in assay [6], in [16], in [17], in [7] and in [8]. For the same compound, the outcome in [9], in assay [10], in assay [12], in [18], in assay [13] and in [19] was inactive.

Consider `CCCCOCCOCCOCCOCCO`, for which the call in assay [20], in assay [2], in [14], in [15], in assay [3] and in [4] was inactive. Also, the compound was called inactive in assay [5], in assay [6], in assay [16], in assay [8], in assay [9] and in assay [10]. For the same compound, the result in [11], in assay [12], in [18] and in [13] was inactive.

With `OCCOCCOCCOCCO`, the outcome in [20], in assay [2], in assay [14], in [15], in [3] and in assay [4] was inactive. The outcome in [5], in assay [6], in assay [16], in assay [8], in assay [9] and in assay [10] was inactive. The result in assay [12] and in assay [13] was inactive. Further, the concentration at half-maximal activity (AC50) in assay [18] was 57.2 µM (active).

Consider `CC(C)(COC(=O)c1ccccc1)COC(=O)c1ccccc1`, for which the outcome in assay [20], in assay [2], in [14], in assay [3], in [4] and in [5] was inactive. Further, the outcome in assay [6], in [7], in assay [8], in assay [9], in assay [12] and in assay [18] was inactive. Also, the outcome in assay [13] was inactive. For the same compound, the AC50 in assay [11] is 47.2 µM (active).

Regarding `CCCC/C=C\CCCCCCCCCC=O`, the compound was called inactive in [20], in [2], in assay [14], in assay [4], in assay [5] and in assay [6]. Further, the outcome in assay [16], in assay [17], in [8], in assay [11], in [12] and in assay [18] was inactive. Also, the call in assay [13] and in assay [19] was inactive.

Take `Cc1ccc(Nc2ccc(O)c3c2C(=O)c2ccccc2C3=O)cc1`: the compound was called inactive in assay [20], in assay [2], in [14], in assay [15], in assay [3] and in [4]. The compound was classed as inactive in [5], in assay [6], in assay [16], in assay [17], in assay [8] and in [10]. Besides, the call in [11], in assay [12], in [18], in [13] and in assay [19] was inactive.

For `Cc1ccc(C(=O)O)o1`, the outcome in [20], in [2], in [14], in assay [3], in assay [4] and in [5] was inactive. Moreover, the compound was called inactive in assay [6], in assay [16], in assay [8], in assay [9], in assay [10] and in assay [11]. For the same compound, the outcome in assay [12], in [18], in [13] and in assay [19] was inactive.

The record behind these values is PubChem BioAssay (EPA / NIEHS).
